The target in assay [1] is Aldehyde dehydrogenase, mitochondrial (Homo sapiens) (UniProt P05091). As to the kind of experiment: qHTS for Inhibitors of the Aldehyde Dehydrogenase Family (ALDH2) Validation screens (AID 2061302; active = well fitted inhibition curve with a large enough effect; title and protocol of this record describe different tests; also: potency is read from the fitted curve at half-maximal effect).
For assay [2] the target is unchanged. As to the kind of experiment: qHTS for Inhibitors of the Aldehyde Dehydrogenase Family (ALDH2) Confirmatory screens (AID 2061303; active = well fitted inhibition curve with a large enough effect; title and protocol of this record describe different tests; also: potency is read from the fitted curve at half-maximal effect; nearly all actives have a fitted effect of over 45% in size).
The nature of assay [3]: qHTS for Inhibitors of the Aldehyde Dehydrogenase Family (ALDH1A2, ALDH1A3, ALDH2, ALDH3A1) (AID 2061307). Also: test system not described further here; potency is read from the fitted curve at half-maximal effect; nearly all actives have a fitted effect of over 50% in size.
The target in assay [4] is Aldehyde dehydrogenase, mitochondrial (Homo sapiens) (UniProt P05091). As to the kind of experiment: qHTS for Inhibitors of the Aldehyde Dehydrogenase Family (ALDH2) Primary screen (AID 2061308). Also: nearly all actives have a fitted effect of over 55% in size. Also: potency is read from the fitted curve at half-maximal effect.
For assay [5], the target named is Retinaldehyde dehydrogenase 3 (Homo sapiens) (UniProt P47895). As to the kind of experiment: qHTS for Inhibitors of the Aldehyde Dehydrogenase Family (ALDH1A3) Confirmatory screens (AID 2061311). Also: potency is read from the fitted curve at half-maximal effect; nearly all actives have a fitted effect of over 60% in size.
Assay [6] addresses Retinal dehydrogenase 2 (Homo sapiens) (UniProt O94788). As to the kind of experiment: qHTS for Inhibitors of the Aldehyde Dehydrogenase Family (ALDH1A2) Confirmation screens (AID 2061314). Also: potency is read from the fitted curve at half-maximal effect; nearly all actives have a fitted effect of over 65% in size.
The target in assay [7] is Retinaldehyde dehydrogenase 3 (Homo sapiens) (UniProt P47895). As to the kind of experiment: qHTS for Inhibitors of the Aldehyde Dehydrogenase Family (ALDH1A3) Primary screen (AID 2061315).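 Also: plate controls were DMSO vehicle for no effect and reference inhibitor for full effect.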
Assay [8] deals with Cellular tumor antigen p53 (Homo sapiens) (UniProt P04637). Description: Primary qHTS for small molecule compounds that upregulate eGFP-tagged delta133p53alpha (in C-terminal) cells. (AID 2060324). Also: potency is read from the fitted curve at half-maximal effect. A digest of the protocol:
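NCI-H358 cells pre-induced 24 h with 100 ng/ml doxycycline to express delta133p53alpha-eGFP, then dosed in doxycycline-free medium for 24 h at 37C. Fixed, Hoechst-stained; GFP intensity by laser scanning cytometry, normalized to DMSO wells.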

In assay [9] the target is Retinaldehyde dehydrogenase 3 (Homo sapiens) (UniProt P47895). As to the kind of experiment: qHTS for Inhibitors of the Aldehyde Dehydrogenase Family (ALDH1A3) Validation screen (AID 2061312). Also: % is scaled to controls: 0 for no effect and ±100 for the full control effect; nearly all actives have a fitted effect of over 45% in size.
The nature of assay [10]: BET inhibitor-based combinations targeting novel dependencies in MECOM-rearranged (r) AML: SET-2 cell line (AID 2202231). Also: nearly all actives have a fitted effect of over 35% in size. Also: potency is read from the fitted curve at half-maximal effect.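 As to viability: plate controls were DMSO treated cells for no effect and wells without cells for full effect.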 The note with it: SET-2 AML cells viability, CellTiter-Glo luminescence, 48 h; viability: active compounds read low, concentration not given here. An outline of the steps:
(§1)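 Readout: CellTiter-Glo luminescence. Exposure: 48 h, 11 concentrations, 500 cells/well. Metric: AUC and within-line Z-AUC after DMSO/empty-well normalization.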

A short description of assay [11]: BET inhibitor-based combinations targeting novel dependencies in MECOM-rearranged (r) AML: OCI-AML3 cell line (AID 2202232). Also: nearly all actives have a fitted effect of over 35% in size. Also: potency is read from the fitted curve at half-maximal effect. The note with it: Potency: OCI-AML3 viability. A digest of the protocol:
as §1

Assay [12] in a line: BET inhibitor-based combinations targeting novel dependencies in MECOM-rearranged (r) AML: MV-4-11 cell line (AID 2202233). Also: nearly all actives have a fitted effect of over 45% in size. Also: potency is read from the fitted curve at half-maximal effect. A digest of the protocol:
(§2)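 Seeding density was 500 cells/well, and drug exposure lasted 48 hr under standard culture conditions. Read-out used CellTiter-Glo reagent with a 15 min room-temperature incubation before luminescence measurement; AUC and Z-AUC summarize the normalized responses.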

The nature of assay [13]: BET inhibitor-based combinations targeting novel dependencies in MECOM-rearranged (r) AML: HNT-34 cell line (AID 2202234). Also: nearly all actives have a fitted effect of over 35% in size. Also: potency is read from the fitted curve at half-maximal effect. A digest of the protocol:
as §2

Assay [14] in a line: BET inhibitor-based combinations targeting novel dependencies in MECOM-rearranged (r) AML: UCSD-AML1 cell line (AID 2202235). Also: nearly all actives have a fitted effect of over 40% in size. Also: potency is read from the fitted curve at half-maximal effect. A digest of the protocol:
as §2

Assay [15] in a line: BET inhibitor-based combinations targeting novel dependencies in MECOM-rearranged (r) AML: AML-191 cell line (AID 2202236; also: nearly all actives have a fitted effect of over 35% in size; also: potency is read from the fitted curve at half-maximal effect). An outline of the steps:
as §1

Assay [16] can be described thus: BET inhibitor-based combinations targeting novel dependencies in MECOM-rearranged (r) AML: AML-194 cell line (AID 2202237; also: nearly all actives have a fitted effect of over 40% in size; also: potency is read from the fitted curve at half-maximal effect). An outline of the steps: as §1
The target of assay [17] is Aldehyde dehydrogenase 1A1 (Homo sapiens) (UniProt P00352). As to the kind of experiment: qHTS for Inhibitors of the Aldehyde Dehydrogenase Family (ALDH1A1) Confirmatory screens (AID 2061316). Also: potency is read from the fitted curve at half-maximal effect; nearly all actives have a fitted effect of over 65% in size.

Results filed as inconclusive are left out. A number with no mark means an inactive call. The source made the active and inactive calls. Unless noted, calls follow the shape of the dose curve; as a rule, active = well fitted curve in the direction sought with a large enough effect; inconclusive = small, poorly fitted or top-dose-only effect, or another doubt; inactive = no such curve, though single readings can be large; an effect the other way counts as inactive or inconclusive.

Sequence of Cellular tumor antigen p53 (Homo sapiens) (P04637 whole entry, looked up): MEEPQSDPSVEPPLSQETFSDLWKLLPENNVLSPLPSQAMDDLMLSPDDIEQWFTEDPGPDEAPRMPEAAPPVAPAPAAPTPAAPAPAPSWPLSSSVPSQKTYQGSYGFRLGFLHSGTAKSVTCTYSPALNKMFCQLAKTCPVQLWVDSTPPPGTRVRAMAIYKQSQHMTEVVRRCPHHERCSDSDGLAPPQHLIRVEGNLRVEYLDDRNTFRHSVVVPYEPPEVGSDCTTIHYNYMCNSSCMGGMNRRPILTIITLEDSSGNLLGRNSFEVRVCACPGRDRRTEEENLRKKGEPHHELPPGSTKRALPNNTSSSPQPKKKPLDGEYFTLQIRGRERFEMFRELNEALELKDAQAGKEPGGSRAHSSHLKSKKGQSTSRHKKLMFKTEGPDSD

For `CC(C)(C)OC(=O)N1CCN(c2ccc(NCc3ccc(-c4ccc(C#N)cc4)o3)cc2)CC1`, the Potency in [1] is 0.282 µM (active); in assay [2], 0.0794 µM (active); in assay [3], 4.47 µM (active); in assay [5], 15.8 µM (active); in assay [6] it was 7.94 µM (active). Further, the Potency entry in assay [4] and in assay [7] was “inactive” in each case.

Take `CCOC(=O)C(C)(C)Oc1ccc(Cl)cc1`: the Potency result in assay [8], in [1], in assay [9], in assay [11], in assay [12] and in assay [13] was “inactive” throughout. In addition, the Potency result in [14], in assay [15] and in [16] was “inactive” in each case. In assay [10], the viability was 112%.

Consider `Cc1cc2c(cc1Cl)N(C(=O)Nc1ccc(Oc3cccnc3C)nc1)CC2`, for which the Potency result in assay [1] is “inactive”.

With `CNC[C@H](O)c1ccc(O)c(O)c1`, the Potency result in assay [8], in assay [1], in [9], in assay [11], in [13] and in assay [14] was “inactive” in each case. In addition, the Potency entry in assay [15] and in assay [16] was “inactive” each time. For the same compound, the viability in [10] was 103%.

Take `CCN1/C(=C/C(C)=O)Sc2ccc(OC)cc21`: the Potency result in [8], in assay [1] and in assay [9] was “inactive” each time. In assay [10], the viability was 93.6%. Also, the Potency is 18.6 µM (active) in [13] and 8.33 µM (active) in [15].

Consider `COc1cc(C(O)C(=O)O)ccc1O` (configuration not stated), for which the Potency result in assay [8], in assay [1] and in [9] was “inactive” each time.

`C=CCc1cccc(C=NNC(=O)CN2CCN(Cc3ccccc3)CC2)c1O`: the Potency result in [8], in [1] and in [9] was “inactive” each time.

As for `NC(N)=N/N=C/c1c(Cl)cccc1Cl`, the Potency result in [8], in assay [1] and in assay [9] was “inactive” in each case.

Consider `COc1ccc(Cc2nccc3cc(OC)c(OC)cc23)cc1OC`, for which, in assay [8], the Potency entry is “inactive”. Moreover, the Potency in assay [10] was 11.8 µM (active); in [11], 8.33 µM (active); in assay [12], 18.6 µM (active); in assay [13], 5.9 µM (active); in assay [14] it was 8.33 µM (active).

As to `Cc1nnc(SCC2=C(C(=O)O)N3C(=O)[C@@H](NC(=O)Cn4cnnn4)[C@H]3SC2)s1`, the Potency entry in assay [1] is “inactive”.

For the compound `C[C@](Cc1ccc(O)c(O)c1)(NN)C(=O)O`, in assay [1], the Potency result was “inactive”.

`O=C1N(c2ccccc2)c2ccccc2C1(Cc1ccncc1)Cc1ccncc1`: the Potency result in assay [8], in assay [1], in assay [9], in [11], in assay [12] and in assay [14] was “inactive” in each case. The Potency result in [15] and in assay [16] was “inactive” each time. Moreover, the viability in assay [10] was 104%.

Consider `CCCCCCC(=O)OC1CC(C)(C)NC(C)(C)C1`, for which the Potency entry in assay [8], in assay [1] and in assay [9] was “inactive” each time.

`O=C1NC(=O)c2cc(Nc3ccccc3)c(Nc3ccccc3)cc21`: the Potency in [8] is 30.1 µM (active). The Potency entry in assay [9] was “inactive”.

Turning to `NS(=O)(=O)c1cccc2c1c([N+](=O)[O-])cc1nc(O)c(O)nc12`, the Potency result in assay [8] and in assay [9] was “inactive” throughout. For the same compound, the Potency in [6] is 25.2 µM (active); in [17] it was 12.7 µM (active).

Regarding `c1ccc(CN2CCC3(CCCc4ccccc43)CC2)cc1`, the Potency entry in assay [1] was “inactive”.

For the compound `COc1ccc(C2CNC(=O)C2)cc1OC1CCCC1` (configuration not stated), the Potency result in [8], in [1], in assay [9], in [11], in [12] and in [13] was “inactive” each time. Besides, the Potency entry in assay [14] and in assay [15] was “inactive” each time. In [10], the viability is 119%.

As to `NS(=O)(=O)c1cc2c(cc1Cl)NCNS2(=O)=O`, the Potency result in assay [8], in assay [1], in assay [9], in assay [11], in [12] and in [13] was “inactive” in each case. Also, the Potency result in [14], in assay [15] and in assay [16] was “inactive” each time. In assay [10], the viability is 107%.

Consider `Nc1ncn([C@@H]2O[C@H](CO)[C@@H](O)[C@H]2O)c(=O)n1`, for which the Potency in assay [8] is 21.3 µM (active); in [10], 1.05 µM (active); in assay [11], 5.9 µM (active); in assay [12] it was 3.32 µM (active); in [13] it was 4.68 µM (active); in assay [14] it was 4.68 µM (active). Also, the Potency is 5.25 µM (active) in [15] and 16.6 µM (active) in assay [16]. The Potency result in assay [1] and in assay [9] was “inactive” throughout.

`COc1ccc([C@@H]2Sc3ccccc3N(CCN(C)C)C(=O)[C@@H]2OC(C)=O)cc1`: the Potency entry in assay [8], in assay [1], in assay [9], in assay [11], in assay [12] and in assay [14] was “inactive” throughout. Also, the Potency result in assay [15] and in [16] was “inactive” throughout. Also, the viability in assay [10] was 101%.

As for `Cc1ccc(/C(=C\CN2CCCC2)c2ccccn2)cc1`, in assay [1], the Potency entry was “inactive”.

For the compound `COc1cc2nc(N(C)CCCNC(=O)C3CCCO3)nc(N)c2cc1OC` (configuration not stated), in [1], the Potency result is “inactive”.

For the compound `COc1ccc(-c2coc3cc(O[C@@H]4O[C@H](CO)[C@@H](O)[C@H](O)[C@H]4O)ccc3c2=O)cc1`, the Potency result in [1] was “inactive”.

`CC(C)(C)OC(=O)N1CCN(c2ncc(NCc3ccc(-c4ccc(C#N)cc4)o3)cn2)CC1`: the Potency in assay [1] was 0.224 µM (active); in [2], 0.1 µM (active); in [3] it was 0.283 µM (active); in assay [4] it was 0.1 µM (active); in assay [5], 25.1 µM (active); in assay [6], 12.6 µM (active). In [7], the Potency entry was “inactive”.

Source of the values: PubChem BioAssay (NCATS).
